Screening results: PubChem, National Center for Advancing Translational Sciences (NCATS)
AmpC nodet inh = blocks E. coli AmpC beta-lactamase in absence of detergent; P00811; AmpC nitrocefin hydrolysis, absorbance 480 nm, no detergent; Potency, µM (series often up to 28.7 µM), for inactives: at the highest dose activity change, negative = inhibition; 71,000 tested, 1.8% active; note: % of control where 0% means no effect
Target sequence (P00811 whole entry, looked up): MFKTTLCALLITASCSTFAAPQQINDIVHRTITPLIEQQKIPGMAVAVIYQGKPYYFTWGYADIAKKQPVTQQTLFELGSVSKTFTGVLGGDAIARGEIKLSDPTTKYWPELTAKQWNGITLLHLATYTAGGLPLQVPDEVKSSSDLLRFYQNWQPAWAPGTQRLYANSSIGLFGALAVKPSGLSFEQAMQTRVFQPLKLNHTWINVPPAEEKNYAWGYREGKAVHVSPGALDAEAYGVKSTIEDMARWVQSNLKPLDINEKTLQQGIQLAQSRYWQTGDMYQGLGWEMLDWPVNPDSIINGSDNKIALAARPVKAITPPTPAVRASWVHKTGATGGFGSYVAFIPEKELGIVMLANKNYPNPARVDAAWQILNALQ
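AmpC, 20 mM phosphate pH 7.0; 15 min cpd preinc, RT; start with nitrocefin (800 uM stock); A480 kinetic read, 20 s intervals, 4 min. No-enzyme wells = negative control.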
Prx2 Sm inh = inhibitors of Schistosoma mansoni peroxiredoxin 2; S. mansoni Prx2 activity coupled to TGR/GSH (TGR is thioredoxin glutathione reductase), NADPH fluorescence loss, qHTS; Potency, µM; 65,000 tested, 0.07% active
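Activity is read as the drop in NADPH fluorescence (365/450 nm), recorded every 30 sec for 8 min after H2O2 addition. Prx2 is coupled to TGR-driven NADPH oxidation through glutathione, in phosphate buffer pH 7.4.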
Anthrax LT inh = blocks cellular internalization of anthrax lethal toxin. Cells, anthrax lethal toxin internalization, FRET ratio (460/530). Potency, µM (highest dose often 40 µM), for the others: top-dose activity change, negative = inhibition, actives largely listed as inhibitors. 70,000 tested, 0.67% active. AID 912; note: % is set by controls: 0 for no effect and ±100 for the full control effect; nearly all actives have a fitted effect of over 50% in size
AmpC inh det = blocks E. coli AmpC beta-lactamase in presence of detergent. P00811. purified AmpC, nitrocefin hydrolysis with detergent. Potency, µM (doses to about 28.7 µM), for the others: at the highest dose activity change, negative = inhibition. 71,000 tested, 0.09% active. AID 584; active = well fitted curve in the direction sought with a large enough effect; inconclusive = small, poorly fitted or top-dose-only effect; note: % is set by controls: 0 for no effect and ±100 for the full control effect
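E. coli AmpC (5.3 nM) in 20 mM phosphate pH 7.0 with 0.01% Triton X-100, preincubated 15 min RT with compound; nitrocefin (2 uL of 800 uM stock) hydrolysis followed by 480 nm absorbance every 20 s over 4 min.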
Starred values were filed as active, the others as inactive; ? = inconclusive; nt = no result given; ! = not active in a repeat; [ ] = remark or other dose. Only some compounds are listed: those with a hit (about 2.6% of all), similar ones and a draw of the others. Unless noted, calls come from the whole dose curve. Potency is the fitted concentration of half-maximal effect.

SMILES	AmpC nodet inh	Prx2 Sm inh	Anthrax LT inh	AmpC inh det
O=C(Oc1cc2oc(=O)c3c(c2cc1Cl)CCCC3)c1ccco1	-7%	19*	?	7%
Cc1cc(NS(=O)(=O)c2ccc(NC(=O)Cc3cccs3)cc2)no1	5%	>57	2%	-2%
COc1ccc(C2CC(c3cccc(C)c3)n3ncnc3N2)cc1 (configuration not stated)	4µM*[single pt active]	>57	-2%	15%
C[C@@H]1C[C@@H]2[C@H]3CCC4=CC(=O)C=C[C@]4(C)[C@]3(Cl)[C@@H](O)C[C@@]2(C)[C@@]1(O)C(=O)CO	11%	>57	-10%	-2%
COc1ccccc1S(=O)(=O)Cc1ccc(C(=O)NCCN(C)C)o1	-2%	>57	-13%	5%
COC(=O)Cc1ccc(NC(=O)c2ccc(Br)o2)cc1	-1%	>57	-8%	-2%
CC(C)n1cc2c3c(cccc31)[C@@H]1C[C@H](C(=O)O[C@@H](C)[C@H](C)O)CN(C)[C@H]1C2	109%	>57	?	-2%
Cn1c(C(=O)NCCN2CCN(Cc3ccccc3)CC2)cc2c(=O)n(C)c3ccccc3c21	?	>57	-2%	7%
c1cncc(CSc2nnc(-c3cccnc3)n2Cc2ccco2)c1	-8%	>57	-1%	-3%
CC(C)=C[C@H]1[C@@H](C(=O)OCc2cc3c(cc2Cl)OCO3)C1(C)C	-12%[5.75 µM]	>57	-16%[8 µM]	-2%[5.75 µM]
CCOC(=O)C1CCCN(C(=O)Cn2nc(Cc3cccnc3)c3ccccc3c2=O)C1 (configuration not stated)	3.2µM*[single pt active]	>57	2%	12%
Cc1ncsc1C(=O)Nc1nc2c(s1)CCCC2	-1%	>57	11%	-1%
COc1cc(OC)c(C2CC(=O)N3CN(C)CSC3=C2C#N)cc1OC (configuration not stated)	4µM*[single pt active]	>57	-23%	9%
Cc1cc(NC(=O)c2cc(-c3cccs3)nc3ccccc23)no1	4µM*[single pt active]	>57	?	5%
CCOC(=O)c1cccc(NC(=O)CN2C(=O)C3C4C=CC(C4)C3C2=O)c1 (configuration not stated)	3%	>57	9%	4%
COc1cc2c(cc1O)CCN[C@H]2C	-4%	>57	?	0%
Cc1cc(C(=O)CSc2nnnn2-c2ccc(O)cc2)c(C)n1Cc1ccc2c(c1)OCO2	13µM*	>57	?	-5%
CC1C(=O)CC(c2ccccc2)N(C)C1c1ccccc1 (configuration not stated)	4µM*[single pt active]	>57	?	14%
CC1CCCCN1CCNC(=O)c1cc2c(-c3ccccc3F)nn(C)c2s1 (configuration not stated)	4µM*[single pt active]	>57	7.9µM*	10%
COc1ccc(S(=O)(=O)Cc2ccc(C(=O)N3CCN(c4ccccn4)CC3)o2)cc1	4µM*[single pt active]	>57	-14%	11%
O=S(=O)(NCCO)c1cc[c]([Sb](=[O])([OH])[OH])cc1	-11%[5.75 µM]	>57	-4%[8 µM]	1%[5.75 µM]
Oc1ccc(Cl)cc1Cc1cc(Cl)cc(Cc2cc(Cl)ccc2O)c1O	-18%[5.75 µM]	>57	4µM*	2%[5.75 µM]
CO[C@@H]1COC(=O)[C@@H](C)COC(=O)[C@@H](C)NC(=O)C/C=C\[C@@H]1C	nt	nt	8%[8 µM]	nt
CCOC(=O)CN1c2ccccc2NC(=O)CC1C (configuration not stated)	4µM*[single pt active]	>57	-6%	13%
CCN1CCN(c2ncc(C(=O)Nc3ccccc3C(=O)OC)c3ccccc23)CC1	132%	>57	10µM*	-1%
SMILES	AmpC nodet inh	Prx2 Sm inh	Anthrax LT inh	AmpC inh det
Cc1nn(-c2ccccc2)c2nc(N)c(C#N)c(-c3ccc(F)cc3)c12	3%	nt	5µM*	0%
CC[C@@H]1CN2CCc3cc(OC)c(OC)cc3[C@H]2C[C@@H]1C[C@@H]1NCCc2cc(OC)c(OC)cc21	nt	>57	nt	nt
Cc1ccccc1C1CC(c2ccc(F)cc2)Nc2nc(N)nn21 (configuration not stated)	4µM*[single pt active]	>57	?	12%
CCCCSc1nc2c(cc1C#N)CCC2	-6%	>57	-13%	-4%
COc1ccccc1NC(=O)N1CCN(c2ccccn2)CC1	4µM*[single pt active]	>57	6%	13%
Cc1cc(C)nc(NS(=O)(=O)c2ccc(NC(=O)Cn3c(=O)oc4ccccc43)cc2)n1	4µM*[single pt active]	>57	-4%	14%
O=C(Nc1ccc(N2CCN(C(=O)c3ccco3)CC2)c(Cl)c1)c1cc2ccccc2o1	18%	>57	?	-4%
COC(=O)NC(c1cccc(F)c1)[C@]1(C(C)=O)CCCC1=O (some centres not stated)	nt	nt	-6%[8 µM]	nt
Cc1ncc([N+](=O)[O-])n1C[C@H](O)CCl	9%[12.8 µM]	>57	1%[3.58 µM]	1%[12.8 µM]
CCOC(=O)SC1=N/C(=C\c2ccc(N(C)C)cc2)C(=O)S1	16µM*	>57	-4%	5µM*
CCN(CCCNC(=O)Cn1ncc2c(=O)oc3ccccc3c21)c1cccc(C)c1	2µM*[single pt active]	>57	-16%	12%
Cc1ccc(S(=O)(=O)N[C@H]2COC(=O)[C@@H](C)COC(=O)C/C=C\[C@H]2C)cc1	nt	nt	5%[8 µM]	nt
CN(C)CCCO[C@H]1[C@H]([C@H](O)CO)O[C@H]2OC(C)(C)O[C@@H]21	-4%	>57	2%	-1%
COc1ccccc1CN(Cc1cc2c(C)ccc(C)c2[nH]c1=O)Cc1nnnn1Cc1ccco1	58%	>57	16µM*	-3%
O=C(NCCc1ccccc1)C1CCCN(S(=O)(=O)c2cccnc2)C1 (configuration not stated)	3%	>57	-1%	-1%
CN1CCN(CCNC(=O)c2cc3c(=O)n(C)c4ccccc4c3n2C)CC1	4µM*[single pt active]	>57	?	12%
O=C(C1CCC(CNc2c(N3CCCCC3)c(=O)c2=O)CC1)N1CCN(c2ccccn2)CC1 (configuration not stated)	4µM*[single pt active]	>57	-1%	11%
NC(=O)c1cc(Cl)cn(-c2ccccc2)c1=O	3.2µM*[single pt active]	>57	-3%	13%
O=S(=O)(Nc1nccs1)c1cc(Cl)ccc1Cl	10µM*[single pt active]	>57	2%	-5%
COCc1cc(C)nc(N2CCOCC2)c1C#N	4µM*[single pt active]	nt	-21%	11%
Cc1ccc(S(=O)(=O)C2(C(=O)Nc3cccnc3)CC2)cc1	4µM*[single pt active]	>57	-9%	14%
O=C(CN1CCC(n2nnc3cc(F)ccc32)CC1)NC1CC1	3%	>57	-8%	-3%
O=C(CC(=O)c1cc(Cl)ccc1O)c1ccccc1	-2%	nt	7.9µM*	8%
COc1ccc(OC)c(S(=O)(=O)n2ccnc2)c1	8%	>57	10%	12%
CCCC[C@@H]1C[C@H]1[C@@H](NP(=O)(c1ccccc1)c1ccccc1)c1ccccc1OC	8%	nt	13µM*	15%
O=C(NC1CCCCC1)N1CCC(n2c(=O)[nH]c3ccccc32)CC1	3.2µM*[single pt active]	>57	-14%	18%
C[C@@H](CNC1CCCCC1)OC(=O)c1ccccc1	-5%[12.8 µM]	>57	-5%[3.58 µM]	-2%[12.8 µM]
COc1ccc(CNc2oc(-c3ccccc3)nc2C#N)cc1	4µM*[single pt active]	>57	-2%	15%
CC(C)(C)OC(=O)N[C@@H](Cc1ccccc1)c1nnc(S(=O)(=O)Cc2cccc(F)c2)o1	4µM*	>57	10µM*	5µM*
